Laboratory results reported in PubChem BioAssay (NCI).
About 79,000 compounds went through this panel and 15% of them were active in at least one assay; those are over-represented in the sample as a whole. Values without a mark were called inactive. Active and inactive are the calls of the source. No stated cut-off is given here; in the data, active means growth inhibition above about 70%; inactive means the rest.

What was measured:
[1] = NCI Yeast Anticancer Drug Screen. Data for the rad50 strain (AID 155);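 further: 0% = growth of vehicle-only cultures of the same strain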; conditions: S. cerevisiae rad50 strain growth inhibition, hits give high values
In short: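 Cells are treated with compound, grown, and their growth is then scored against vehicle-only cultures of the same repair-deficient yeast strain.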

[2] = NCI Yeast Anticancer Drug Screen. Data for the mec2-1 strain (AID 157); conditions: S. cerevisiae mec2-1 strain, hits give high values
In short: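 Test agents were screened against the mec2-1 yeast strain, with defined DNA repair or cell cycle alteration. Growth was scored as inhibition against vehicle-only controls.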

[3] = NCI Yeast Anticancer Drug Screen. Data for the sgs1 mgt1 strain (AID 161);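 further: 0% = growth of cultures given vehicle only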; conditions: S. cerevisiae sgs1 mgt1 strain, hits give high values
In short: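 Inhibition of yeast growth, normalised to vehicle-treated controls, is reported for a strain bearing genetic alterations in DNA damage repair.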

[4] = NCI Yeast Anticancer Drug Screen. Data for the cln2 rad14 strain (AID 165);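 further: 0% = growth equal to vehicle treated cultures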; conditions: S. cerevisiae cln2 rad14 strain, hits give high values
In short: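 Growth of compound-exposed yeast (cln2 rad14 genotype) measured and expressed as inhibition relative to vehicle.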

[5] = NCI Yeast Anticancer Drug Screen. Data for the bub3 strain (AID 167); conditions: S. cerevisiae bub3 mutant strain, hits give high values
In short: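 Part of a panel of yeast mutants defective in DNA damage repair or cell cycle regulation. Each strain is grown with compound, and inhibition is calculated relative to solvent-treated cultures.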

[6] = NCI Yeast Anticancer Drug Screen. Data for the mlh1 rad18 strain (AID 175); conditions: S. cerevisiae mlh1 rad18 strain growth inhibition, hits give high values
In short: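 In this whole-cell yeast screen, a strain with altered DNA damage repair is challenged with compound, and its growth is measured against matched vehicle-treated controls.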

[7] = at 5.0 µM (retest, dose inferred, filed as 0.5)
[8] = at 50.0 µM (retest, dose inferred, filed as 5.0)

SMILES	growth inhibition [1, 7]	growth inhibition [1, 8]	growth inhibition ([1]; at 50.0 µM)	growth inhibition [2, 7]	growth inhibition [2, 8]	growth inhibition ([2]; at 50.0 µM)	growth inhibition [3, 7]	growth inhibition [3, 8]	growth inhibition [4, 7]	growth inhibition [4, 8]	growth inhibition [5, 7]	growth inhibition [5, 8]	growth inhibition [6, 7]	growth inhibition [6, 8]	growth inhibition ([6]; at 50.0 µM)	growth inhibition ([3]; at 50.0 µM)	growth inhibition ([4]; at 50.0 µM)	growth inhibition ([5]; at 50.0 µM)
c1ccc(-c2nc(N=C3N=c4ccccc4=N3)[nH]c2-c2ccccn2)nc1	59%	96% (active)	75.1% (active)	54%	97% (active)	77.8% (active)	36%	84% (active)	49%	93% (active)	58%	80% (active)	49%	98% (active)	75.5% (active)			
Cc1ccc(Nc2n[nH]c(=S)s2)cc1F	37%	90% (active)	85.8% (active)	46%	93% (active)	78.2% (active)	8%	79% (active)	49%	80% (active)	28%	80% (active)	27%	84% (active)	77.2% (active)			
C=C1C(=O)OC2CC1C(OC(=O)/C=C/c1ccccc1)C/C(C)=C/CC/C(C)=C/CCC2(C)O (configuration not stated)	50%	93% (active)	82.8% (active)	54%	96% (active)	81.7% (active)	60%	95% (active)	84% (active)	95% (active)	88% (active)	95% (active)	77% (active)	94% (active)	75.9% (active)	84.8% (active)	83% (active)	80% (active)
COC(=O)c1ccc(=O)c2nc3/c(=C/O)c(O)cc(=O)c3[nH]c12	98% (active)	92% (active)	90% (active)	99% (active)	94% (active)	92.1% (active)	99% (active)	97% (active)	96% (active)	96% (active)			99% (active)	95% (active)	39.5%	91.2% (active)	89.3% (active)	
CCCCCCCCCCCCCCCC[N+](C)(C)C	53%	94% (active)	91.3% (active)	45%	87% (active)	93.1% (active)	93% (active)	97% (active)	82% (active)	97% (active)	97% (active)	96% (active)	30%	84% (active)	91.7% (active)			
CCCOC1N(c2ccc(C)cc2)NC(=O)C1(C)C (configuration not stated)	86% (active)	95% (active)	83% (active)	82% (active)	94% (active)	56.6%	33%	96% (active)	50%	95% (active)	49%	93% (active)	65%	99% (active)	68.1%			
CCOC(=O)c1c(C)[nH]c2ccc(O)cc12	6%	15%	98.3% (active)	1%	-3%	96% (active)	-13%	20%	-12%	-10%	-24%	5%	-6%	50%	96.9% (active)	97% (active)	94.3% (active)	97.3% (active)
CC1(C=O)CCC23COC4(CCC5C6(C)CCC(OC7OCC(OC8OC(CO)C(O)C(OC9OC(CO)C(O)C(O)C9O)C8OC8OCC(O)C(O)C8O)C(O)C7OC7OC(CO)C(O)C(O)C7O)C(C)(C)C6CCC5(C)C4(C)CC2O)C3C1 (configuration not stated)	22%	93% (active)	66.8%	14%	96% (active)	85.2% (active)	9%	96% (active)	18%	94% (active)			22%	98% (active)	82.3% (active)	88.2% (active)	86.2% (active)	
c1ccc(C2NCCNC2c2ccccc2)cc1 (configuration not stated)	1%	-5%	2.15%	0%	-10%	15%	0%	-9%			4%	5%	-3%	-7%	-19.2%	22.3%		55.3%
CCCCCCCCc1cc(Cl)c(O)c(Cl)c1	3%	75% (active)	99.5% (active)	-8%	90% (active)	99.6% (active)	-14%	98% (active)	-13%	97% (active)	-11%	66%	-10%	98% (active)	99.3% (active)	99.2% (active)	99.6% (active)	98.7% (active)
Oc1ccc2ccccc2c1N=Nc1nccs1	27%	69%	82.8% (active)	51%	92% (active)	91.1% (active)	98% (active)	90% (active)	74% (active)	86% (active)	96% (active)	85% (active)	36%	77% (active)	77.8% (active)			
Cc1cc(O)c(O)c(C(C)(C)CC(C)(C)C)c1	36%	87% (active)	91.3% (active)	38%	83% (active)	92.5% (active)	97% (active)	100% (active)	78% (active)	100% (active)	94% (active)	99% (active)	23%	73% (active)	91.2% (active)			
CC(C)(C)c1ccc(O)c(-c2ccccc2)c1	-3%	97% (active)	99.2% (active)	-6%	98% (active)	99.7% (active)	-2%	98% (active)	-8%	98% (active)			-4%	98% (active)	66.5%	99.5% (active)	97.2% (active)	
CCCCCCCCCCCC[N+]1(CCCCCCCCCCCC)CCCC(C)C1 (configuration not stated)	99% (active)	99% (active)	88.8% (active)	100% (active)	94% (active)	91.3% (active)	100% (active)	99% (active)			99% (active)	99% (active)	99% (active)	99% (active)	88.7% (active)	91.1% (active)		90% (active)
CCN1/C(=C/C(C)=C/c2sc3ccc4ccccc4c3[n+]2CC)Sc2ccc3ccccc3c21	28%	30%	79.8% (active)	30%	36%	82% (active)	-7%	42%			43%	10%	41%	35%	69.9%	81.7% (active)		73.2% (active)
COC(=O)c1ccc(Cl)c(NN)c1	49%	66%	90.4% (active)	29%	59%	92.8% (active)	86% (active)	98% (active)	61%	99% (active)								
Cc1onc(-c2ccccc2)c1C(=O)N/N=C/c1cc(Cl)cc(Cl)c1O	92% (active)	95% (active)	80.6% (active)	96% (active)	96% (active)	88.5% (active)					94% (active)	63%	96% (active)	94% (active)	85.2% (active)			87.8% (active)
CCCCCCCCCCCCSC(=N)N	86% (active)	98% (active)	51.3%				84% (active)	98% (active)	20%	98% (active)	72% (active)	95% (active)	49%	99% (active)	64.2%	46.5%	97.2% (active)	98.7% (active)
COc1ccc2c(c1)C(N)=C(c1ccccc1)C2=O	14%	15%	70.2% (active)				16%	28%	17%	10%	24%	19%	21%	9%	-31.8%	63.1%	0.55%	59.2%
CC(=O)Oc1ccc(OC(C)=O)c2c1CC=CC2	3%	2%		-1%	1%		2%	10%	0%	11%	4%	8%	-20%	2%				
CSS(C)(=O)=O	59%	98% (active)		6%	99% (active)		10%	99% (active)	-4%	98% (active)	-1%	99% (active)	3%	95% (active)				
O=C1/C(=C\c2ccc([N+](=O)[O-])cc2)CS(=O)(=O)C/C1=C/c1ccc([N+](=O)[O-])cc1	81% (active)	96% (active)		97% (active)	98% (active)		93% (active)	96% (active)	91% (active)	97% (active)	97% (active)	99% (active)	94% (active)	96% (active)		87.2% (active)	86.8% (active)	87.6% (active)
O=C(NNc1ccccc1)OCc1ccccc1	41%	79% (active)	55%				42%	95% (active)	55%	97% (active)	50%	94% (active)	29%	84% (active)	32.5%			
